High-throughput results deposited in PubChem by National Center for Advancing Translational Sciences (NCATS).
TrxR1 substrate – is turned over as a substrate by rat TrxR1; O89049; purified TrxR1 substrate turnover, NADPH consumption readout; Potency, µM (top dose mostly 114 µM), inactives show top-dose activity change, negative = substrate turnover; 0.01% of 390,000 active; AID 588456; also: nearly all actives have a fitted effect of over 50% in size
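Rat TrxR1, dispensed at 90 nM, was prereduced with 400 uM NADPH (final) for 5 min at ~22 deg C, then incubated with compound 15 min before 400 uM selenite. A first-read NADPH fluorescence drop versus no-compound background flagged substrates.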
VDR inhibitor – blocks the human vitamin D receptor. P11473. VDR-SRC2-3 peptide fluorescence polarization, 2 h. Potency, µM, without a hit: max response, negative = inhibition, actives largely listed as inhibitors. 0.93% of 400,000 active. AID 504847
Target sequence (P11473 whole entry, looked up): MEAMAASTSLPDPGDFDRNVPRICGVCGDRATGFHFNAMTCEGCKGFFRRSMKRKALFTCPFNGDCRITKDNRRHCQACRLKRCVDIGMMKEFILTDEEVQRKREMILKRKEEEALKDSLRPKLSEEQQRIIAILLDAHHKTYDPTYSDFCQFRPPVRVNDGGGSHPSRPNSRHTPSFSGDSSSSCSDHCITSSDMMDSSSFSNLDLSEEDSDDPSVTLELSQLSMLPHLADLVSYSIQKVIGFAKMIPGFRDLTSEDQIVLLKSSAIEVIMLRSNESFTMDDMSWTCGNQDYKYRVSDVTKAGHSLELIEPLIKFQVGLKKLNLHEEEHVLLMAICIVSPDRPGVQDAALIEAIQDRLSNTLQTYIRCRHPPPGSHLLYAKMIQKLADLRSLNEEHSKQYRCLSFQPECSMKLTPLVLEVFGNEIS
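Signal is fluorescence polarization, reporting how far test compounds block the interaction of VDR with the SRC2-3 coregulator peptide after a 2 h room-temperature incubation.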
mIDH1 inhibitor – inhibitors of human mutant IDH1 R132H; IDH1-R132H enzyme, NADPH consumption, diaphorase/resazurin fluorescence; Potency, µM (series often up to 76.6 µM), for inactives: at the top dose activity change, negative = inhibition, most hits filed as inhibitors; 0.093% of 390,000 active; also: nearly all actives have a fitted effect of over 65% in size
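IDH1-R132H (0.5 ug/mL dispensed) in pH 7.5 Tris buffer was preincubated 30 min with compound, then given a substrate mix of 0.016 mM NADPH and 2 mM alpha-KG for 80 min at room temperature; remaining NADPH was read by diaphorase/resazurin fluorescence.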
PLK1 PBD inh – inhibitors of human PLK1 polo-box domain binding; Plk1 PBD binding of FITC phosphopeptide, fluorescence polarization; Potency, µM, without a hit: max response, negative = inhibition, usual class: inhibitors; 2.8% of 360,000 active; also: series mostly up to about 57 µM; nearly all actives have a fitted effect of over 65% in size
Sfp PPTase inh – blocks B. subtilis Sfp PPTase activity; Q9F4F7; Biochemical Sfp PPTase activity, qHTS; Potency, µM, for the others: largest response in the series, negative = inhibition, hits mostly inhibitors; 3.5% of 310,000 active;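 also: the enzyme is Sfp with the accession as filed and its product quenches rhodamine fluorescence; 0% = enzyme reaction without inhibitor and -100% = no enzyme wells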
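Buffer: 50 mM Hepes-Na pH 7.6, 10 mM MgCl2, 0.01% Nonidet P-40, 0.01% BSA. Enzyme 15 nM, pre-exposed to compound 15 min; substrates then added and fluorescence change tracked over 30 min.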
rTrxR1 inhibitor – inhibitors of rat thioredoxin reductase 1; recombinant rTrxR1, NADPH fluorescence consumption, selenite substrate; Potency, µM (series often up to 114 µM), inactives show top-dose activity change, negative = inhibition, actives largely listed as inhibitors; 1% of 390,000 active; also: nearly all actives have a fitted effect of over 65% in size
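Rat TrxR1 (90 nM in the dispensed reagent) was pre-reduced with 400 uM NADPH for 5 min at room temperature, then incubated with compound for 15 min. After 400 uM selenite was added, NADPH fluorescence (Ex 340/Em 450 nm) was followed for 8 min.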
* marks the source's active call; other numbers are inactive results; ? = inconclusive; . = not tested or not shown; ! = a repeat was not active; [ ] = another dose, or the depositor's remark. Rows were chosen to be rich in hits. Some 5.2% of all compounds tested hit in one or more screens of this group. Calls follow the shape of the dose curve; as a rule, active = well fitted curve in the direction sought with a large enough effect; inconclusive = small, poorly fitted or top-dose-only effect, or another doubt; inactive = no such curve, though single readings can be large; an effect the other way counts as inactive or inconclusive. Unless noted, % is scaled to controls: 0 for no effect and ±100 for the full control effect; potency is read from the fitted curve at half-maximal effect.

SMILES	TrxR1 substrate	VDR inhibitor	mIDH1 inhibitor	PLK1 PBD inh	Sfp PPTase inh	rTrxR1 inhibitor
Fc1ccc(/C=N/Nc2nccnc2Cl)cc1	-10.0%	-1.7%	1.8%	4.5%	-16.8%	-4.7%
COc1cc(OC)cc(-c2noc(-c3csc([C@@H]4C[C@H](O)[C@@H](CO)O4)n3)n2)c1	.	.	.	2.7%	.	.
CCOc1ccc(CNC(=O)C2Cc3ccccc3N2C(=O)CC)cc1 (stereo not drawn)	-4.1%[57.1 µM]	11.1%	10.9%	.	.	3.6%[57.1 µM]
C/C(=N\Nc1ccc(Cl)c(C(=O)O)c1)c1ccc(N2CCOCC2)cc1	-20.7%	9.8%	-7.0%	?	-3.4%	?
Cn1c(N)c(C(C[N+](=O)[O-])c2ccccc2Cl)c(=O)n(C)c1=O (stereo not drawn)	6.6%[57.1 µM]	?	6.8%	-7.4%	.	12.3%[57.1 µM]
COc1ccc(-c2onc3ccc(Cl)cc23)cc1	0.7%	9.2%	-4.6%	-3.0%	50.1µM*	-21.3%
Cc1cc(O)c2c(c1)OC1(C)CCC3C(C)(C)CCCC34COC2C14 (stereo not drawn)	.	-25.7%	.	.	13.3%	.
CCOC(=O)c1cc2occc2n1CC(=O)N1CCCc2ccccc21	-6.3%	-10.0%	8.0%	-1.2%	79.4µM*	?
CCOC(=O)CSc1nnc(NCC(=O)OC(C)C)c(=O)[nH]1	-3.4%[57.1 µM]	-11.5%	6.7%	?	?	1.78µM*
CCOC(=O)c1c(NC(=O)CCc2ccc(CC)o2)sc(C)c1C	0.7%	-25.6%	8.0%	26.7µM*	?	-9.6%
Cc1ccc(-c2csc3ncnc(Sc4nnnn4C4CC4)c23)cc1	-4.5%	.	.	.	.	-3.8%
C=C1C(=O)C23C(O)C1CCC2C12CCCC(C)(COC(C)=O)C1C(O)C3(O)OC2 (stereo not drawn)	-7.4%	25.1µM*	3.0%	15µM*	.	7.08µM*
CC(c1n[nH]c(=S)n1Cc1ccccc1)N(C)C (stereo not drawn)	-9.5%	?	1.4%	18.9µM*	89.1µM*	-37.4%
CCOc1cc(C(=S)N2CCOCC2)ccc1OC(=O)c1ccccc1	1.6%	-15.1%	3.1%	?	79.4µM*	28.2%
CCc1ccccc1NC(=O)Cc1ccc(-n2cccc2)cc1	1.1%	?	2.9%	7.52µM*	-5.4%	-3.0%
Cc1ccc(S(=O)(=O)N(C)C)cc1NC(=O)COC(=O)Cc1ccccc1F	-4.8%	11.2%	3.7%	1.0%	.	-4.5%
O=c1c2c3c(sc2n(CCN2CCCCC2)c(=O)n1Cc1ccco1)CCCCC3	-1.5%	-11.2%	1.5%	-11.8%	-2.4%	?
O=C(Oc1ccc(C(=S)N2CCOCC2)cc1Cl)c1ccccc1F	9.1%[2.29 µM]	-29.1%	11.4%	?	56.2µM*	38.0%[2.29 µM]
CCOC(=O)c1ccc(-n2c(CN3CCC(C(N)=O)CC3)nc3ccc([N+](=O)[O-])cc3c2=O)cc1	-1.8%	?	-0.5%	-25.7%	22.4µM*	?
CC(=O)c1ccc(N2CCN(C(=O)C3CCC3)CC2)cc1	-13.1%	2.9%	6.0%	-5.8%	89.1µM*	-11.1%
COc1ccc(NS(=O)(=O)c2ccc(N3CCOCC3)c(NC(=O)c3ccc(F)cc3)c2)cc1	-1.5%[57.1 µM]	-18.8%	0.2%	-0.8%	-4.0%	-6.2%[57.1 µM]
C=CCn1c(SCC(=O)N2CCOCC2)nc2sc(C)c(C)c2c1=O	-2.1%[57.1 µM]	1.4%	-2.0%	3.4%	21.0%	-1.6%[57.1 µM]
CCCN(CCC)S(=O)(=O)c1ccc(C(=O)OCCN2C(=O)c3cccc4c(N5CCOCC5)ccc(c34)C2=O)cc1	-3.1%	-10.0%	-3.3%	15µM*	5.9%	12.4%
Cn1nnnc1Sc1ncnc2scc(-c3ccc[nH]3)c12	-2.4%	?	.	.	.	50.1µM*
CCOc1ccc(Nc2nc(Cc3nnc(SCC(=O)NCC4CCCO4)n3C)cs2)cc1 (stereo not drawn)	0.5%	-15.2%	0.7%	?	28.2µM*	14.3%
SMILES	TrxR1 substrate	VDR inhibitor	mIDH1 inhibitor	PLK1 PBD inh	Sfp PPTase inh	rTrxR1 inhibitor
CCOC(=O)c1cnc(SC2CCc3ccccc3C2=O)nc1N (stereo not drawn)	-3.0%	9.7%	16.5%	26.7µM*	56.2µM*	-4.8%
Cc1ccccc1OCC(=O)N/N=C/c1ccc(N2CCOCC2)o1	3.4%	39.8µM*	9.5%	?	20µM*	?
Cc1ccc(OCCN2CCN(CC(O)Cn3c4ccccc4c4ccccc43)CC2)cc1 (stereo not drawn)	.	.	.	.	44.7µM*	.
CCCc1cc(=O)[nH]c(SCC(=O)c2c(C)[nH]c3ccccc23)n1	4.7%	18.1%	0.6%	-2.1%	22.9%	12.6%
Cc1ccccc1-c1cc2nc(NCc3ccc(N(C)C)cc3)n(C)c(=O)c2s1	.	.	.	1.0%	.	.
O=S(=O)(Cc1ccccc1)N(O)c1ccccc1	-6.4%	39.8µM*	1.0%	?	50.1µM*	-7.2%
OC(COC(c1ccc(F)cc1)c1ccc(F)cc1)CN1CCCC1 (stereo not drawn)	2.8%	-0.5%	5.7%	-4.9%	79.4µM*	18.5%
CC(=O)N1c2ccc(S(=O)(=O)NCCc3cccc(C)c3)cc2CC1C (stereo not drawn)	2.5%	0.6%	4.3%	.	.	13.3%
C#CCN(Cc1ccc(OC)cc1)S(=O)(=O)C=C	-0.3%	.	.	.	.	-14.9%
COc1cc(/C=C2\SC(=O)N(Cc3ccc(F)cc3)C2=O)cc([N+](=O)[O-])c1O	-6.3%	?	19.0%	26.7µM*	12.3%	-19.4%
C=CCn1c(SCC(=O)Nc2sccc2C(N)=O)nc2ccc(Cl)cc2c1=O	11.3%[57.1 µM]	12.1%	0.9%	-15.3%	44.7µM*	18.8%[57.1 µM]
CC/C=C\C/C=C\C/C=C\C/C=C\C/C=C\CCCC(=O)O	.	39.8µM*!	.	.	-0.8%	.
O=C(C[n+]1cccc(Br)c1)c1ccc(Br)cc1	5.3%	.	.	.	.	-16.4%
C/C(=N\Nc1nc(-c2ccccc2)cs1)c1cccs1	-7.2%	-14.9%	1.7%	-23.4%	56.2µM*	-12.8%
CCc1ccc([C@@H]2CC=C(C(=O)O)[C@H](c3ccc(Br)cc3)N2S(=O)(=O)c2ccc(C)cc2)cc1	2.5%	?	-17.6%	26.7µM*	.	11.7%
COc1ccc(Cn2nnnc2C(C(C)C)N2CCN(c3ccccc3OC)CC2)cc1 (stereo not drawn)	-10.7%[57.1 µM]	-10.0%	3.3%	-1.2%	7.5%	3.9%[57.1 µM]
NS(=O)(=O)c1ccc(NC(=O)CSc2ccccn2)cc1	7.6%[57.1 µM]	-1.3%	6.2%	?	79.4µM*	8.2%[57.1 µM]
Cc1cc(NC(=O)CSc2nnnn2Cc2ccccc2)no1	3.8%[57.1 µM]	-13.0%	-6.3%	21.2µM*	23.5%	7.5%
CCOc1ccc(CCNC(=O)COC(=O)/C=C/c2ccc(C)o2)cc1OCC	-5.1%	0.0%	13.0%	0.1%	56.2µM*	?
